Compound: CN[C@@H]1C[C@H]2O[C@@](C)([C@@H]1OC)n1c3ccccc3c3c4c(c5c6ccccc6n2c5c31)C(=O)NC4 [staurosporine]
Assay: log2 fold change of tryptic peptide abundance, ligand vs vehicle (limited proteolysis) (log2 ratio); higher = more trypsin-susceptible (destabilized)
Details: ligand concentration: 20 uM; sample: mouse liver crude lysate; replicate design: treated separately

Chain of UniProt P55096 (P55096 whole entry): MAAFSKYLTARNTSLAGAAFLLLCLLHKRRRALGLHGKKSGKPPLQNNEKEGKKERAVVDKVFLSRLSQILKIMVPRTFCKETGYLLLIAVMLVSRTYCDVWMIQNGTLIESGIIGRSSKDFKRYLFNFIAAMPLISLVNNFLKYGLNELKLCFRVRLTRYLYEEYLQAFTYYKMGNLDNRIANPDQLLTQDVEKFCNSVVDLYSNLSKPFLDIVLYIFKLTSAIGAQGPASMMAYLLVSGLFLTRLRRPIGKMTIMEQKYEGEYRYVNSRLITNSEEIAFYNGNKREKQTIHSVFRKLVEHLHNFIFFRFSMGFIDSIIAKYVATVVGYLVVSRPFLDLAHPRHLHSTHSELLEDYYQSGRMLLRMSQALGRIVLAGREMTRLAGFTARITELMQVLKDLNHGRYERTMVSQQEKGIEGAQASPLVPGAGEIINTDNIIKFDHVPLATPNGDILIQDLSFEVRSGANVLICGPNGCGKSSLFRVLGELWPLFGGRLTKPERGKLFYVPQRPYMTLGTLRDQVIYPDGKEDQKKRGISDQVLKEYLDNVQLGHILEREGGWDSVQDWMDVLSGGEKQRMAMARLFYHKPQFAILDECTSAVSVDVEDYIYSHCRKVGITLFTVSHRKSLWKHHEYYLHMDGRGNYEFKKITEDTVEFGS
Chain of UniProt Q9CZW4 (Q9CZW4 whole entry): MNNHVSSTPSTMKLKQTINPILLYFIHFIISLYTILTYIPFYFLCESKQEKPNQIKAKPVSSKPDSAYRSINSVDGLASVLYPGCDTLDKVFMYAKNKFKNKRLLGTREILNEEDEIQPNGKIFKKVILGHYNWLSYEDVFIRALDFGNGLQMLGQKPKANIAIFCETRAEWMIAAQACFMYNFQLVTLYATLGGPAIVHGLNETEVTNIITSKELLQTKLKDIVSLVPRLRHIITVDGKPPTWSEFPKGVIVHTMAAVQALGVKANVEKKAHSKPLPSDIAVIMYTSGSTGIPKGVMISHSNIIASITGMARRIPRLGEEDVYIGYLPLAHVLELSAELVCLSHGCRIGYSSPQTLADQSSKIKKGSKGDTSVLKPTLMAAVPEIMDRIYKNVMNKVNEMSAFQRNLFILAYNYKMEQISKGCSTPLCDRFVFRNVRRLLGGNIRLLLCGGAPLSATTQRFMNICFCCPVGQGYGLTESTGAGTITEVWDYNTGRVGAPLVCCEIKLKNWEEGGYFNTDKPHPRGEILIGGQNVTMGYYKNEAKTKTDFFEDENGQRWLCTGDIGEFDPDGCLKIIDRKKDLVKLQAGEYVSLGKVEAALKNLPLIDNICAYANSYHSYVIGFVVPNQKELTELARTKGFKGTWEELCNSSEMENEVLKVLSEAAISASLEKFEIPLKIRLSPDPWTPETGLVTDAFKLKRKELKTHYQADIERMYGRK
Chain of UniProt Q9D6M3 (Q9D6M3 whole entry): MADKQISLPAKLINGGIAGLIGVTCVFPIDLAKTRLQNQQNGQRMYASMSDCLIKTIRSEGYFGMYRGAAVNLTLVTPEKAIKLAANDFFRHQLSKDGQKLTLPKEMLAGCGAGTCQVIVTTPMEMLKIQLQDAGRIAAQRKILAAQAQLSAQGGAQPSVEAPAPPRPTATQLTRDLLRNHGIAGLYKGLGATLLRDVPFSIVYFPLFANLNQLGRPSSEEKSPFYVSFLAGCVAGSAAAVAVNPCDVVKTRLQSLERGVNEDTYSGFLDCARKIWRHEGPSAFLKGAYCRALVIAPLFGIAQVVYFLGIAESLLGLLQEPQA
Chain of UniProt Q9WU19 (Q9WU19 whole entry): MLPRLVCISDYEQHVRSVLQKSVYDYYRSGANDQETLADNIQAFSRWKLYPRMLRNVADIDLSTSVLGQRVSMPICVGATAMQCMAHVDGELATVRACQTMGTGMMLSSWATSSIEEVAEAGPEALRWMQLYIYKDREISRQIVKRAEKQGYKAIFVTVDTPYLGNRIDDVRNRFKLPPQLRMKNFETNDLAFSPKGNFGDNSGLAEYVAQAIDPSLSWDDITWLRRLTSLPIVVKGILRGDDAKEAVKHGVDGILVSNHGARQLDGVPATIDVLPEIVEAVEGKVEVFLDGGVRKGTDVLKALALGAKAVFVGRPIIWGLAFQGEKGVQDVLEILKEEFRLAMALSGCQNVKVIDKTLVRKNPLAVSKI
Chain of UniProt Q9DB30 (Q9DB30 whole entry): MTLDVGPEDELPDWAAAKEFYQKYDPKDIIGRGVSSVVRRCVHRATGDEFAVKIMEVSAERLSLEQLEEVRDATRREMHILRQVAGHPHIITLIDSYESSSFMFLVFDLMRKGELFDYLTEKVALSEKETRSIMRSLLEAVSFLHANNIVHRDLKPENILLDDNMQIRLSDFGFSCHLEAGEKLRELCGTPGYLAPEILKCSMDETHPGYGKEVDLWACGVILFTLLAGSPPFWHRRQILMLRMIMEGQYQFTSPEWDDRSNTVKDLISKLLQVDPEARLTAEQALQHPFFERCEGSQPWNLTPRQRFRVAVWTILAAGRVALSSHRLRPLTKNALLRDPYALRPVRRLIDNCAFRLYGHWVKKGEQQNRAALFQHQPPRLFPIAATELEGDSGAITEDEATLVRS
Chain of UniProt Q8BYC6 (Q8BYC6 whole entry): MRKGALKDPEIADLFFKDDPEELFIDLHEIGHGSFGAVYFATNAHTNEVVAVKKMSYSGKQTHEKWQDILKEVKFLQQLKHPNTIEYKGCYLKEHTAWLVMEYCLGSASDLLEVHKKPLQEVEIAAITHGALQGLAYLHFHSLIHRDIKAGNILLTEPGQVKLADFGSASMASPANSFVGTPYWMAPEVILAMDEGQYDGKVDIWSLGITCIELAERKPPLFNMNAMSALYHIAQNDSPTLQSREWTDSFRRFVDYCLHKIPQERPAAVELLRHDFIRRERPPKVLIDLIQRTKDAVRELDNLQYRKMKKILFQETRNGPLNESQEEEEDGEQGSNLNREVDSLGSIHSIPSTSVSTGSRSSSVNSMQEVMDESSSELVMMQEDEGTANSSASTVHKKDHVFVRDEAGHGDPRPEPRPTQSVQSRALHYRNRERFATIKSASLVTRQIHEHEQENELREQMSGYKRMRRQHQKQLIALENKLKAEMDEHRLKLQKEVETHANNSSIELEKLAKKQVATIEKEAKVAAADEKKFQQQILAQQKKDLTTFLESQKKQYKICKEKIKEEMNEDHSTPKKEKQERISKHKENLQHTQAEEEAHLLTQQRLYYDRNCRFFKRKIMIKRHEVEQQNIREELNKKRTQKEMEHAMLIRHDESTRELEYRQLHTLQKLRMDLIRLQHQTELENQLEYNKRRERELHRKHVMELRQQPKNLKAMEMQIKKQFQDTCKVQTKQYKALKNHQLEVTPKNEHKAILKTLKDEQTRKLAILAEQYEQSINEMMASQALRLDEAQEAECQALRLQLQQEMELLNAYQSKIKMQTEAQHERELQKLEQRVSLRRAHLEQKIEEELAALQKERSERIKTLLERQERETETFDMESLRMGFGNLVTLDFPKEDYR
Chain of UniProt O08605 (O08605 whole entry): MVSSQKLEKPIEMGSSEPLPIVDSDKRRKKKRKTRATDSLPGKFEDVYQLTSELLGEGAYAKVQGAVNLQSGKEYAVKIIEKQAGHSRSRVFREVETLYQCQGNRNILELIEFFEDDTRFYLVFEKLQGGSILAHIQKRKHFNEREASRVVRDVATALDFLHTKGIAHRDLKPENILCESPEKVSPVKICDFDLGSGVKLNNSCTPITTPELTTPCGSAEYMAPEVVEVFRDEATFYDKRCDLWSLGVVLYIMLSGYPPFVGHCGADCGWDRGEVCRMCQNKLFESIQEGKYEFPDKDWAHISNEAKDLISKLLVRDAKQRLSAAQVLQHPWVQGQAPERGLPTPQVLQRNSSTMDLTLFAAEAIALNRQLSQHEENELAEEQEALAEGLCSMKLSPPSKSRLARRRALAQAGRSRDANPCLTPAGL
Chain of UniProt Q8BX94 (Q8BX94 whole entry): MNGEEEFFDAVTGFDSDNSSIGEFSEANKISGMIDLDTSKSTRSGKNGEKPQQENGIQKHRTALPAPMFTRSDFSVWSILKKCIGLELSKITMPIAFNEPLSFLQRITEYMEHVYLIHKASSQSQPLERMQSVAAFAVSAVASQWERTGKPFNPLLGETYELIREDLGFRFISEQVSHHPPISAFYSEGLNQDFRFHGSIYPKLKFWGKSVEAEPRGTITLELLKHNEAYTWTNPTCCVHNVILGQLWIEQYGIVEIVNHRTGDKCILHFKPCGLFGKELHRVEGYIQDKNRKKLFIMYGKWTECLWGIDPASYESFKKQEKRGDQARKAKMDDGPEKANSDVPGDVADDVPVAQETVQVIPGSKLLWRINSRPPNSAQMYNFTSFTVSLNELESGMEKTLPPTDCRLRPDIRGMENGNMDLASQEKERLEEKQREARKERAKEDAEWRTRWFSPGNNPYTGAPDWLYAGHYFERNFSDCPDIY
Chain of UniProt Q9QXD1 (Q9QXD1 whole entry): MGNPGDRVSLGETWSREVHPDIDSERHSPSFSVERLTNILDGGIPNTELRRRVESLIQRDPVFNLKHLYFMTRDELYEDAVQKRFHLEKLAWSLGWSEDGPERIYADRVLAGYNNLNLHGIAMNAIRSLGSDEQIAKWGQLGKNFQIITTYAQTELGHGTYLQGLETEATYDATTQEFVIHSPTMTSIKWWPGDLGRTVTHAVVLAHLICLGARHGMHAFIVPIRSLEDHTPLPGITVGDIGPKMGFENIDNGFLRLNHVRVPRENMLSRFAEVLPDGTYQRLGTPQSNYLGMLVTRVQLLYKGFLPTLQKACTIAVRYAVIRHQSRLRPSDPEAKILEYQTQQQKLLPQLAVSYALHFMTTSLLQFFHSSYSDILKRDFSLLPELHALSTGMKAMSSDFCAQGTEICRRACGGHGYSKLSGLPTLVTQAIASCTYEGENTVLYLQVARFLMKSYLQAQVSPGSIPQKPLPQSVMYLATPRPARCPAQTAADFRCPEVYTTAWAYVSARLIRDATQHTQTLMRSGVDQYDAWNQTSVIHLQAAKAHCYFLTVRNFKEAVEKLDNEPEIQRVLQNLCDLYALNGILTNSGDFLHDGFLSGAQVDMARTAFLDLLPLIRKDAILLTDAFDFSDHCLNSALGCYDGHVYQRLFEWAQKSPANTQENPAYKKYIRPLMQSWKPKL

Row | Target | log2 fold change
1 | UniProt Q5U5V2 (peptide sequence: ENFIWNLK, peptide start residue: 175) | -0.924
2 | UniProt Q9ET43 (peptide sequence: SRLSAIEIDIPVVSHST, peptide start residue: 228) | -0.532
3 | UniProt P47962 (peptide sequence: GAVDGGLSIPHSTK, peptide start residue: 165) | 0.536
4 | UniProt Q8R0Y8 (peptide sequence: MQTAGVTGHQHGSILSTLR, peptide start residue: 254) | 0.401
5 | UniProt Q3UU96 (peptide sequence: LHREDFEILK, peptide start residue: 72) | -1.65
6 | UniProt O70293 (peptide sequence: EFCATRPELTR, peptide start residue: 69) | -1.23
7 | UniProt Q6PGL7 (peptide sequence: RPTSFADELAAR, peptide start residue: 281) | -0.483
8 | UniProt O88451 (peptide sequence: LWDQTSSEVK, peptide start residue: 225) | -0.709
9 | UniProt P27659 (peptide sequence: LLPLRQKK, peptide start residue: 170) | -0.616
10 | UniProt Q9CZW4 (peptide sequence: ALDFGNGLQMLGQKPK, peptide start residue: 144) | 0.538
11 | UniProt Q9Z2B9 (peptide sequence: KIPAPFRPQIR, peptide start residue: 313) | -1.34
12 | UniProt Q922S4 (peptide sequence: AMGNRPMEMMDR, peptide start residue: 838) | 0.447
13 | UniProt Q8VDU5 (peptide sequence: IAGLYDLDKTLGR, peptide start residue: 12) | -1.42
14 | UniProt P31750 (peptide sequence: HPFLTALK, peptide start residue: 209) | -1.6
15 | UniProt Q9JLB2 (peptide sequence: DRFASAVPHTTR, peptide start residue: 505) | 0.704
16 | UniProt Q9JM52 (peptide sequence: GNALKEDCIAYICR, peptide start residue: 122) | -0.672
17 | UniProt Q9R117 (peptide sequence: NVLLDNDR, peptide start residue: 1025) | -1.42
18 | UniProt O09110 (peptide sequence: TFITIGDR, peptide start residue: 48) | -0.503
19 | UniProt Q925I1 (peptide sequence: LGKPSLVR, peptide start residue: 278) | 0.434

Row | Target | log2 fold change
20 | UniProt P43883 (peptide sequence: DQYPYLR, peptide start residue: 38) | 0.671
21 | UniProt Q8BX94 (peptide sequence: TALPAPMFTR, peptide start residue: 62) | 0.84
22 | UniProt P56593 (peptide sequence: FSNFAPLGIPR, peptide start residue: 360) | -0.352
23 | UniProt Q91YQ1 (peptide sequence: STVGVDFALK, peptide start residue: 38) | 0.602
24 | UniProt Q9QXD1 (peptide sequence: LFEWAQK, peptide start residue: 649) | -0.551
25 | UniProt Q9QVP9 (peptide sequence: CWDYDPSDRPR, peptide start residue: 661) | -1.22
26 | UniProt Q9WU19 (peptide sequence: LAMALSGCQNVK, peptide start residue: 342) | 0.411
27 | UniProt Q9JIZ0 (peptide sequence: LAGICTIQLK, peptide start residue: 207) | 0.276
28 | UniProt P55096 (peptide sequence: EKQTIHSVFRK, peptide start residue: 288) | 0.493
29 | UniProt O08605 (peptide sequence: GLPTPQVLQR, peptide start residue: 341) | 1.06
30 | UniProt Q8BYC6 (peptide sequence: VLIDLIQR, peptide start residue: 285) | -1.67
31 | UniProt Q9DBN5 (peptide sequence: NEKDLEEIPSNVR, peptide start residue: 804) | -1.06
32 | UniProt P97864 (peptide sequence: LFFIQACR, peptide start residue: 180) | -0.485
33 | UniProt Q9D6M3 (peptide sequence: LAANDFFR, peptide start residue: 84) | 0.616
34 | UniProt P43142 (peptide sequence: YLPKEQAR, peptide start residue: 334) | -0.325
35 | UniProt A2ALW5 (peptide sequence: WIYNFNIK, peptide start residue: 263) | 0.844
36 | UniProt P18654 (peptide sequence: GAMAATYSALNR, peptide start residue: 701) | 0.612
37 | UniProt Q9DB30 (peptide sequence: IMEVSAER, peptide start residue: 54) | -3.03
38 | UniProt Q9WTK7 (peptide sequence: SMTVVPYLEDLHGR, peptide start residue: 334) | 1.41
